Laboratory results as given in PubChem BioAssay (NCI).
Compounds without any hit were thinned out: in the full panel of roughly 79,000, 15% have a hit. A number with no mark means an inactive call. Activity calls are given as the source filed them. Rule as the data show it: active = growth inhibition above about 70%; inactive = the rest.

Test: NCI Yeast Anticancer Drug Screen. Data for the cln2 rad14 strain (AID 165);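 also: 0% = growth equal to vehicle treated cultures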
Conditions: S. cerevisiae cln2 rad14 strain, hits give high values
Description: Growth inhibition of yeast strains with defined genetic alterations is measured as a screen for potential anti-cancer activity. Selected strains with alterations in DNA damage repair or cell cycle control were exposed to compounds and growth inhibition was measured relative to vehicle treated controls. The strain used in this assay is cln2 rad14

[1] = at 5.0 µM (retest, dose inferred, filed as 0.5)
[2] = at 50.0 µM (retest, dose inferred, filed as 5.0)

| SMILES | growth inhibition [1] [%] | growth inhibition [2] | growth inhibition (at 50.0 µM) |
| --- | --- | --- | --- |
| CN(Cc1cc(Br)cc(Br)c1O)Cc1c[nH]c2ccccc12 | -2 | 0% | 62.2% |
| CC(C)c1cc(C(=O)[O-])c(O)c(C(C)C)c1.CC(C)c1cc(C(=O)[O-])c(O)c(C(C)C)c1.CC(C)c1cc(C(=O)[O-])c(O)c(C(C)C)c1.CC(C)c1cc(C(=O)[O-])c(O)c(C(C)C)c1.CC(C)c1cc(C(=O)[O-])c(O)c(C(C)C)c1.CC(C)c1cc(C(=O)[O-])c(O)c(C(C)C)c1.[Cu+2].[Mn+2].[Mn+2] | 34 | 53% | 50.7% |
| O=C1C(Cl)=CC(=NCl)C=C1Cl | 47 | 100% (active) | 85% (active) |
| CN(Cc1cnc2nc(N[Si](C)(C)C)nc(N[Si](C)(C)C)c2n1)c1ccc(C(=O)NC(CCC(=O)O[Si](C)(C)C)C(=O)O[Si](C)(C)C)cc1 (configuration not stated) | -8 | 47% | 26% |
| CCCC/C=C1/CCC(CN(C)C)C1=O (configuration not stated) | 6 | 40% | 46.2% |
| O=C(/C=C\c1ccc([N+](=O)[O-])o1)/C=C/c1ccc([N+](=O)[O-])o1 | 28 | 97% (active) | 92.7% (active) |
| CCCCCCC(=O)CCCCCC/C=C\CC1OC(=O)C(N)(CO)C1O (configuration not stated) | 55 | 98% (active) | 90% (active) |
| CCC(C)(C)NCCCCCNc1cc(OC)cc2cccnc12 | 0 | 9% | 21.4% |
| CC(=O)N(c1ccccc1)C(C)C | -1 | -5% | 44.4% |
| CCCc1nc2ccccc2c(=O)n1/N=C/c1ccccc1O | -4 | -2% | 53.8% |
| CC(=O)Oc1ccc(N2C(=O)C=CC2=O)cc1 | 56 | 100% (active) | 54.2% |
| CSCCC(NC(=O)C(CCSC)NS(=O)(=O)Cc1ccccc1)C(=O)O (configuration not stated) | -2 | -12% | 98.7% (active) |
| COC12C(COC(N)=O)C3=C(C(=O)C(C)=C(N)C3=O)N1CC1C2N1C(=O)/C=C/c1ccccc1 (configuration not stated) | 3 | 80% (active) | 75.7% (active) |
| CCCCCCCCCCCCCCCC1=NCCN1C | 15 | 98% (active) | 96.5% (active) |
